From PubChem BioAssay AID485347 (National Center for Advancing Translational Sciences (NCATS), 2010)
The campaign covered roughly 340,000 compounds. About 1,200 (0.35%) were called active.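 How the source made its calls: active means potentiation over 3 SD above the plate norm (cut at about 30% in these data); inactive means the rest.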 For the sample, actives were picked, then their nearest neighbours and some compounds at random.

Biological target: D(2) dopamine receptor (Homo sapiens) (UniProt P14416)
Experiment: HTS Assay for Positive Allosteric Modulators of the Human D2 Dopamine Receptor: Primary Screen for Potentiators; further: 0% is about no effect
Conditions: HEK293 T-REx D2, calcium flux, EC20 dopamine potentiation; at 10 µM; hits give high values
In short: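 Potentiation of an EC20 dopamine calcium response is measured in a force-coupled, tetracycline-inducible Hek293 Trex D2 line. Compound-only kinetic reads over 180 s flag agonists before dopamine addition.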

Sequence of D(2) dopamine receptor (Homo sapiens) (P14416 whole entry, looked up): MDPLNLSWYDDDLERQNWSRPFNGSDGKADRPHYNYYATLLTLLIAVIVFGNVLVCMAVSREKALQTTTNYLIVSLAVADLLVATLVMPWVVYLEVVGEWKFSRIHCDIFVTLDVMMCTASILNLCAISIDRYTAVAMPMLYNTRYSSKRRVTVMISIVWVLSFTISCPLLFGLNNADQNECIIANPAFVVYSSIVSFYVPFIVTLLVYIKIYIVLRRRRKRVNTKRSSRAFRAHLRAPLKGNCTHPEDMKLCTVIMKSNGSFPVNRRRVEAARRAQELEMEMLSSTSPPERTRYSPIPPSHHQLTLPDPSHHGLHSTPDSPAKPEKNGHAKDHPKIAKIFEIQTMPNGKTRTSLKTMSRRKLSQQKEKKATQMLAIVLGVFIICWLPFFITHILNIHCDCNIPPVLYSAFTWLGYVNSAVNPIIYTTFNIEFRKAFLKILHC

potentiation, active:
CC1CCN(c2nc3c(c(=O)[nH]c(=O)n3C)n2CCCc2ccccc2)CC1 45%
NC(=O)c1sc2nc3c(c(-c4ccccc4)c2c1N)CCC3 37.2%
Cc1cccc(OCCC(=O)Nc2cc(S(=O)(=O)N3CCCCC3)ccc2N2CCOCC2)c1 38.1%
FC(F)Oc1ccccc1C1CC(c2ccc(Br)s2)Nc2ncnn21 (configuration not stated) 31.8%
O=C(Nc1ccc(S(=O)(=O)N2CCCCC2)cc1)c1cnccn1 30.4%
CC(C)(C)C(=O)CCN1C(=O)C2(OCCO2)c2ccccc21 31.3%
CC1=CC(C)(C)NC(=S)N1NC(=O)c1ccccc1Cl 35.1%
CCCC(C)n1[nH]c(=O)c2c(C)cc(C)nc21 (configuration not stated) 33%
Cc1c(NC(=O)Nc2ccccc2Cl)sc(=S)n1C 37%
O=C(NCc1cc(F)cc(C(F)(F)F)c1)C1CCC(=O)N(C2CCCC2)C1 (configuration not stated) 39%
COc1ccccc1N1CCN(c2ncnc3sc(C)c(-c4ccccc4)c23)CC1 37.8%
COc1ccc(NC(C)=O)cc1NC(=O)CN1CCN(C2c3ccccc3-c3ccccc32)CC1 30.8%

potentiation, inactive:
C=CCn1c(SCn2nnc3ccccc3c2=O)nnc1-c1ccc(Cl)cc1 3.09%
O=C(COC(=O)c1ccc(O)cc1O)NNC(=O)c1cccs1 -6.83%
COCCCNC(=S)NNC(=O)C(O)(c1ccccc1)c1ccccc1 -5.53%
Cc1ccc(SCCSc2ncccn2)cc1 -3.01%
Cc1cc(C)cc(-n2c(SCC(=O)NCC3CCCO3)nc3c([nH]c4ccccc43)c2=O)c1 (configuration not stated) -6.86%
COc1ccc(-c2cn3nc(N4CCCC(C(=O)NCCCOC(C)C)C4)sc3n2)cc1 (configuration not stated) -3.35%
CN(C(=O)CSc1nnc(Nc2ccccc2)s1)C1CCS(=O)(=O)C1 (configuration not stated) -2.37%
COc1ccc(-c2cc(C(=O)N3CCN(c4ccc(F)cc4)CC3)no2)cc1 -8.77%
Cc1cc(C)cc(OCC(=O)Nc2c(C(=O)c3ccccc3)oc3ccccc23)c1 -6.36%
COc1ccccc1N1CCN(c2ncnc3onc(-c4ccc(F)cc4)c23)CC1 -4.24%
CCc1nn(CC(=O)N2CCN(c3cccc(C(F)(F)F)c3)CC2)c(=O)c2cc3occc3n12 4.66%
CCn1c2ccccc2c2cc(NC(=O)COc3ccc(C)cc3C)ccc21 -13%
Cc1cccc(Cn2c(=O)n(CCC(=O)NCCc3ccc(Cl)cc3)c(=O)c3sccc32)c1 13%
CCc1nn(CC(=O)Nc2cccc(C)c2C)c(=O)c2cc3sccc3n12 8.71%
COc1cccc(-c2nc(CS(=O)(=O)CC(=O)N3CCN(c4cc(C)ccc4C)CC3)c(C)o2)c1 20.2%
CC(=O)NS(=O)(=O)c1ccccc1 10.6%
CCN(CC)S(=O)(=O)c1ccc2c(c1)N(CC(=O)NCc1ccccc1)C(=O)CS2 -1.87%
COC(=O)c1ccc(OC)c(Cn2c(=O)n(Cc3ccccc3)c(=O)c3c2c2cc(OC)ccc2n3C)c1 -2.94%
CCOC(=O)C1CCN(c2ncnc3c2c(-c2ccccc2)cn3-c2cccc(C)c2)CC1 -2.84%
CCCCS(=O)(=O)c1oc(-c2cccs2)nc1S(=O)(=O)c1ccccc1 3.55%
O=C(NCCCN1CCN(c2cccc(Cl)c2)CC1)c1nnc(Cc2ccc(F)cc2Cl)o1 -20.3%
CCCCNC(=O)c1cc(-c2ccc(Cl)c(Cl)c2)on1 -3.44%
O=C(COC(=O)/C=C/c1ccc(S(=O)(=O)N2CCCCCC2)cc1)NCc1ccccc1Cl -11.9%
O=C(CCNS(=O)(=O)c1ccccc1)NCCCc1ccccc1 -12.4%
Nc1nc(Nc2ccccc2F)nc(NC2CCCCC2)c1[N+](=O)[O-] 6.13%
COc1ccccc1CNC(=O)C(=O)NCC(c1ccco1)S(=O)(=O)c1ccc(F)cc1 (configuration not stated) 11.5%
Cc1ccccc1-c1nc(SCC(=O)N(C)c2ccccc2)c2c(=O)n(C)c(=O)n(C)c2n1 -12.5%
Cc1ccc(N2CCN(C(=O)CCc3c(C)nc4c(c3C)c(=O)n(C)c(=O)n4C)CC2)c(C)c1 -0.454%
Cc1c(Cl)cccc1NC(=O)NCc1ccc(C)n1C 6.36%
O=C(NCCc1ccc(F)cc1)c1ccc2nccnc2c1 1.21%
O=C(NCCCN1CCCC1=O)c1ccc(S(=O)(=O)Nc2ccccc2)cc1 3.61%
Cn1c(=O)[nH]c(=O)c2c1nc(N1CCCCCC1)n2CC(=O)c1ccccc1 -3.5%
CC12CCC(C(=O)N(NC(=O)c3ccccc3O)C1=O)C2(C)C (configuration not stated) 13.8%
CC(=O)Nc1cccc(C(=O)OCC(=O)Nc2nnc(-c3ccccc3)o2)c1 4.87%
CCCCOc1ccc(CN2C(=O)C(=O)c3cc(Br)cc(C)c32)cc1OC 21.8%
COc1ccccc1NC(=O)CSC1=Nc2ccccc2C2=NC(CC(=O)NCc3cccs3)C(=O)N12 (configuration not stated) -7.55%
C=CCN1C(=O)C2(OCCCO2)c2cccc(Cl)c21 9.19%
CCN1CCN(C(c2ccc(C)cc2)c2c(O)cc(C)n(Cc3ccco3)c2=O)CC1 (configuration not stated) 6.89%
CCN(CC(=O)Nc1ccccc1OC)C(=O)CC1CC2CCC1C2 (configuration not stated) 5.39%
COc1cc(OC)cc(C(=O)Nc2cc3nn(-c4ccccc4)nc3cc2Cl)c1 29.9%
COC(=O)c1cnc(N2CCN(c3ccccc3OC)CC2)c2ccccc12 3.09%
Cc1cc(C)c2oc(-c3cccc(NC(=O)c4cccc(F)c4)c3C)nc2c1 -6.15%
COc1ccccc1-c1cc(C(=O)N2CCCCC2)no1 -22.4%
Cc1cc(C)nc(SC(C)C(=O)N/N=C/c2cccs2)n1 (configuration not stated) 12.3%
COc1ccc(C)cc1NC(=O)COCc1cc(-c2cccs2)on1 3.43%
Clc1ccc(C2CC(c3cccs3)n3ncnc3N2)cc1Cl (configuration not stated) -0.578%
Cc1ccc(-n2cnc3cc(C(=O)NCCC4=CCCCC4)ccc32)cc1Cl 9.63%
CCOC(=O)c1ccc(NC(=O)CCS(=O)(=O)c2ccc3c(c2)oc(=O)n3C)cc1 -4.33%
CN(Cc1ccccc1)S(=O)(=O)c1ccc(F)c(C(=O)Nc2cccc(Cl)c2Cl)c1 -2.84%
COc1cccc(C(c2c(O)cc(C)n(Cc3ccco3)c2=O)N2CCN(c3ccccc3)CC2)c1 (configuration not stated) -2.97%
Cc1ccc(O)c(NC(=O)CCS(=O)(=O)c2nc(-c3ccc4c(c3)OCO4)cc(C(F)(F)F)n2)c1 5.96%
Cc1[nH]c2ccccc2c1C(=O)COC(=O)c1c(-c2ccccc2)noc1C 8.38%
CC1=CC(C)(C)NC(=S)N1c1ccccc1 -0.583%
CSc1ccc(CCNC(=O)c2ccc3c(c2)nc2n3CCOC2)cc1 8.52%
CCOC(=O)CN1CCC(c2ccccc2)CC1 -9.51%
